Experimental findings from article PMC4336329 (PLoS ONE, 2015) are described below.

The campaign covered roughly 310,000 compounds. About 14,000 (4.5%) showed an effect of 50% or more. Effects have a minus sign here. Shown is part of a subset that was picked to be rich in strong results.
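Further: peak tail current of the secondary pulse compared with the same well before compound.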

human ether-à-go-go-related gene (hERG) potassium channel, sequence (Q12809 whole entry, looked up): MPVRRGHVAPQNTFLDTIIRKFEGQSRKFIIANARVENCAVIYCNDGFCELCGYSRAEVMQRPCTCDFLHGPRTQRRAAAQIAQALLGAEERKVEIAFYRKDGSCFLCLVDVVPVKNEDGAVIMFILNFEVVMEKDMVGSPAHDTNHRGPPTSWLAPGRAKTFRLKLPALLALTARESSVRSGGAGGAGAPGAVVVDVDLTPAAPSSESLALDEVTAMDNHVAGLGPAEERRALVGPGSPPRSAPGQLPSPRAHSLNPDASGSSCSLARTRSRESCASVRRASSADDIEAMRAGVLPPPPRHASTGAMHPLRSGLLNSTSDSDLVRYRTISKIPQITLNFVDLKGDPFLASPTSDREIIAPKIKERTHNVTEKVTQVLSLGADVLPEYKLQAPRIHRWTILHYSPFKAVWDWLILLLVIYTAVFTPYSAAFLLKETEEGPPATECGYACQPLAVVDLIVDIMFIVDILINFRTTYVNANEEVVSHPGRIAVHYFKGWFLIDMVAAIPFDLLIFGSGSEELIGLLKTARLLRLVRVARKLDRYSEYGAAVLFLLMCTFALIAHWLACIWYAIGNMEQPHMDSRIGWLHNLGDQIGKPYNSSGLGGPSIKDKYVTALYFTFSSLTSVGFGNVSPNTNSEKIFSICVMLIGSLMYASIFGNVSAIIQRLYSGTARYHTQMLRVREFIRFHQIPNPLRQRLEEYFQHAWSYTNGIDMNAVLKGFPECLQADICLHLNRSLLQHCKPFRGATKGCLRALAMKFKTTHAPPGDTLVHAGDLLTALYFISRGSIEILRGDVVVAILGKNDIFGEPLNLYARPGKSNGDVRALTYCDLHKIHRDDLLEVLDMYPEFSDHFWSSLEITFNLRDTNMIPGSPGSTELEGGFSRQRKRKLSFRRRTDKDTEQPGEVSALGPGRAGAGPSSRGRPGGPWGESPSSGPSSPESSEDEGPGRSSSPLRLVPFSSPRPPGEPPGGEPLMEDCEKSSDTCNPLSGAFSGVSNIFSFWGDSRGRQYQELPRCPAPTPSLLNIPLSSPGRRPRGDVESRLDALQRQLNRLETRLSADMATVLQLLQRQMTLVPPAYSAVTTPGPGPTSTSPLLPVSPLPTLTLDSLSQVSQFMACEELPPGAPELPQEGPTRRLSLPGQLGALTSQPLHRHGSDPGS

This assay has as its target human ether-à-go-go-related gene (hERG) potassium channel (human, UniProt Q12809). The assay is described as follows: primary screen, population patch clamp on CHO cells stably expressing hERG; higher = less effect of the substance. The procedure: Briefly, Chinese hamster ovary (CHO) cells stably expressing the hERG channel were dislodged from tissue culture flasks and dispensed into PPC plates. […] During the recording, background leak currents were estimated by a 100 ms step to -80 mV from an initial holding potential of -70 mV and subtracted from the subsequent current measurement. The campaign was conducted in two phases using slight differences in recording protocol. In the first phase, the initial voltage pulse used a 100 ms step to -30 mV from a holding potential of -70 mV, a 2 s conditioning step to +25 mV, and a 2 s test step to -30 mV. During the second phase of the screen, the potential during the conditioning step was raised to +45 mV. In both phases of the campaign, a secondary voltage pulse was applied using the same parameters as the second phase initial pulse. The initial and secondary pulses were applied in the absence of compound, and upon application of 1 μM and 10 μM test concentrations. […]
For the compound `Cc1ccc2c(CN3CCOCC3)cc(=O)oc2c1`, the “hERG current change (%, negative = inhibition) at 10uM” value is recorded as -27.6%.

In the case of `Cc1ccc(CN(CC(=O)NCC2CCCO2)S(=O)(=O)c2ccc(C)cc2)cc1` (stereo not shown), the “hERG current change (%, negative = inhibition) at 10uM” value is given as -1.71%.

As for `CCCN1CCCc2ccccc21.Cl`, the “hERG current change (%, negative = inhibition) at 10uM” value was 7.61%.

In the case of `COc1ccc(OCCn2c(N)nc3ccccc32)cc1`, the “hERG current change (%, negative = inhibition) at 10uM” value was -67.4%.

For `Cc1ccc(C2NC(=O)c3c(sc4c3CCN(C)C4)N2)s1` (stereo not shown), the “hERG current change (%, negative = inhibition) at 10uM” value was found to be -36.8%.

Regarding `CCC1CCc2c(sc(NC(=O)C3c4ccccc4Oc4ccccc43)c2C(N)=O)C1` (stereo not shown), the “hERG current change (%, negative = inhibition) at 10uM” value is given as 2.02%.

With `Cn1c(/C(C#N)=C/c2ccc(-c3ccc(S(N)(=O)=O)cc3)o2)nc2ccccc21`, the “hERG current change (%, negative = inhibition) at 10uM” value is reported as -38.1%.

Regarding `N#CC1(NC(=O)COC(=O)c2ccc(-c3ccc(O)cc3)cc2)CCCCC1`, the “hERG current change (%, negative = inhibition) at 10uM” value is recorded as 7.22%.

`CCc1c(C)sc(NC(=O)Cc2ccccc2OC)c1C(=O)N1CCOCC1`: the “hERG current change (%, negative = inhibition) at 10uM” value is -16.4%.

For `COC(=O)c1cc2c(N)c(C(=O)c3ccccc3)sc2nc1C(OC)OC`, the “hERG current change (%, negative = inhibition) at 10uM” value is 0.631%.

Regarding `COc1ccc(CC2(CO)CCN(Cc3cccc(OC)c3OC)CC2)cc1`, the “hERG current change (%, negative = inhibition) at 10uM” value is reported as -60.5%.

On to `CS(=O)(=O)N(CC(=O)N1CCCC1)c1ccc(OCc2ccccc2)cc1`, for which the “hERG current change (%, negative = inhibition) at 10uM” value is on record as -15.7%.

In the case of `COC(=O)c1cccc(N2C(=O)c3ccccc3S2(=O)=O)c1`, the “hERG current change (%, negative = inhibition) at 10uM” value turned out to be -9.36%.

Turning to `CCCc1nc2sc3ccccc3c(=O)c2c(=O)n1CCOC`, the “hERG current change (%, negative = inhibition) at 10uM” value is given as 9.8%.

Turning to `Cc1cccc(Nc2nc(-c3ccccn3)cs2)n1`, the “hERG current change (%, negative = inhibition) at 10uM” value came out at 12.9%.

As to `O=C(CCCn1c(SCC(=O)NCC2CCCO2)nc2ccccc2c1=O)NCc1ccccc1` (stereo not shown), the “hERG current change (%, negative = inhibition) at 10uM” value is -29.6%.

In the case of `CCCSCCCNC(=O)CN1C(=O)COc2ccc(S(=O)(=O)N3CCCC3)cc21`, the “hERG current change (%, negative = inhibition) at 10uM” value is 2.87%.

For `CC(C)CCC(CCNCc1ccccn1)c1ccc(Cl)cc1` (stereo not shown), the “hERG current change (%, negative = inhibition) at 10uM” value was -80.4%.

Consider `CC1CCN(C2(O)C(=O)Nc3ccc(Cl)cc32)CC1` (stereo not shown), for which the “hERG current change (%, negative = inhibition) at 10uM” value was 4.26%.

As for `CCOc1ccc(C(=O)Nc2ccccc2C(=O)O)cc1`, the “hERG current change (%, negative = inhibition) at 10uM” value worked out at 8.2%.

In the case of `CC1=CC(C)(C)N(C(=O)CSc2nnc(N)s2)c2ccccc21`, the “hERG current change (%, negative = inhibition) at 10uM” value was 6.19%.

In the case of `CCOC(=O)C1CCCN(c2c(N3CCOCC3)c(=O)c2=O)C1` (stereo not shown), the “hERG current change (%, negative = inhibition) at 10uM” value amounted to -0.407%.

With `O=C(NCc1ccccc1CN1CCCC1)C1CCN(S(=O)(=O)c2ccc(Cl)cc2)CC1`, the “hERG current change (%, negative = inhibition) at 10uM” value was -69.4%.

With `CC(C)(C)c1ccc(OCCCNCc2ccccc2)cc1.O=C(O)C(=O)O`, the “hERG current change (%, negative = inhibition) at 10uM” value is listed as -19.5%.

Take `CCOC(=O)C1(Cc2cccc(F)c2)CCN(C(=O)C2CCCO2)CC1` (stereo not shown): the “hERG current change (%, negative = inhibition) at 10uM” value came to 10.2%.

Consider `CCOC(=O)c1ccc(S(=O)(=O)N2CCN(CCC#N)CC2)cc1`, for which the “hERG current change (%, negative = inhibition) at 10uM” value is on record as -14.7%.

Regarding `C/C=C/c1ccc(OCCCCOc2ccc(OC)cc2)c(OC)c1`, the “hERG current change (%, negative = inhibition) at 10uM” value was -7.09%.

Regarding `O=C(NCCc1ccccc1)c1ccc2nc(N3CCOCC3)sc2c1`, the “hERG current change (%, negative = inhibition) at 10uM” value came out at 3.75%.

In the case of `CCOc1ccc(C(O)(c2ccccc2)C(CN2CCCC2)c2ccccc2)cc1.Cl` (stereo not shown), the “hERG current change (%, negative = inhibition) at 10uM” value was -34%.

Regarding `CCCCCCCCNC(=O)c1cccnc1SCC(=O)Nc1ccc(OC)cc1OC`, the “hERG current change (%, negative = inhibition) at 10uM” value is on record as 5.99%.

In the case of `COc1ccc(CN2CCCC(CO)(Cc3ccc(F)cc3F)C2)cc1` (stereo not shown), the “hERG current change (%, negative = inhibition) at 10uM” value was determined as 6.12%.

Regarding `Cl.NS(=O)(=O)c1ccc(CCNCC#Cc2ccccc2)cc1`, the “hERG current change (%, negative = inhibition) at 10uM” value worked out at -21.6%.

For the compound `Br.COC(=O)COc1ccc(C(=O)Cn2c(NCCCO)nc3ccccc32)cc1`, the “hERG current change (%, negative = inhibition) at 10uM” value is on record as -2.45%.

For `O=C(/C=C/c1ccccc1)Nc1cccnc1`, the “hERG current change (%, negative = inhibition) at 10uM” value is -26%.

With `Cc1ccc(S(=O)(=O)N(C)C)cc1NC(=O)COC(=O)CNC(=O)c1cccs1`, the “hERG current change (%, negative = inhibition) at 10uM” value is given as 14.5%.

Regarding `Cc1ccc(CNC(=O)Cn2cnc(S(=O)(=O)N3CCC(C)CC3)c2)o1`, the “hERG current change (%, negative = inhibition) at 10uM” value is -62.1%.

With `CCN(CCNC(=O)C1CCN(S(=O)(=O)CC)CC1)c1ccccc1`, the “hERG current change (%, negative = inhibition) at 10uM” value is reported as -16.9%.

As to `CC(=O)Nc1ccc(NC(=O)CSc2ccc(-c3ccco3)nn2)cc1`, the “hERG current change (%, negative = inhibition) at 10uM” value amounted to -2.54%.

For the compound `CCOC(=O)c1cc2c(ccn2C)n1CC(=O)N1CCC(Cc2ccccc2)CC1`, the “hERG current change (%, negative = inhibition) at 10uM” value is -24.1%.

Regarding `COc1ccc(NC(=O)CCCn2c(=O)oc3ccccc32)cc1Cl`, the “hERG current change (%, negative = inhibition) at 10uM” value is listed as -12.9%.

For the compound `CN1CCN(c2ccc(S(=O)(=O)N3CCCCC3)cc2NC(=O)COc2cccc(Cl)c2)CC1`, the “hERG current change (%, negative = inhibition) at 10uM” value came to -49.1%.

`Cc1ccc2nc3c(c(Nc4ccccc4)c2c1)CCC3.Cl`: the “hERG current change (%, negative = inhibition) at 10uM” value is listed as -71.7%.

As for `O=C(C1=C[C@H](C2CCCCC2)C[C@H](OCc2ccc(CO)cc2)O1)N1CCN(Cc2ccccc2)CC1`, the “hERG current change (%, negative = inhibition) at 10uM” value is -67.6%.

As for `CC(C)O.CCc1nnc(NS(=O)(=O)c2ccc(NC(=O)C(c3ccccc3)c3ccccc3)cc2)s1`, the “hERG current change (%, negative = inhibition) at 10uM” value is 2.36%.

For the compound `COc1ccccc1C(CNc1ncnc2sc(C)c(C)c12)N(C)C` (stereo not shown), the “hERG current change (%, negative = inhibition) at 10uM” value is recorded as -55.4%.

For the compound `CCN(CC)S(=O)(=O)c1cccc(NC(=O)CNc2cccc(S(=O)(=O)N3CCCC3)c2)c1`, the “hERG current change (%, negative = inhibition) at 10uM” value is given as 5.46%.

For `COc1ccc(-c2[nH]ncc2CNC(C)CCn2cccn2)c(F)c1` (stereo not shown), the “hERG current change (%, negative = inhibition) at 10uM” value is reported as -15.4%.

With `Cc1ccc(-c2nc(C(F)(F)F)cc(=O)[nH]2)cc1`, the “hERG current change (%, negative = inhibition) at 10uM” value is 12.7%.

Take `COc1ccc(-c2[nH]ncc2CN2CCC(O)(c3ccc(Cl)cc3)CC2)cc1`: the “hERG current change (%, negative = inhibition) at 10uM” value is listed as -71.8%.

With `CCOC(=O)CC(NC(=O)C1c2ccccc2Oc2ccccc21)c1ccc(C)cc1` (stereo not shown), the “hERG current change (%, negative = inhibition) at 10uM” value is given as 5.66%.

`COc1ccc(/C=C/C(=O)OCc2cccc([N+](=O)[O-])c2)cc1`: the “hERG current change (%, negative = inhibition) at 10uM” value was -9.66%.

Take `CCc1ccc(NC(=O)Cc2ccc(-n3cccc3)cc2)cc1`: the “hERG current change (%, negative = inhibition) at 10uM” value is on record as 0.973%.

With `COc1cccc(CC(=O)N2CCCC(CO)(Cc3ccc(F)cc3F)C2)c1` (stereo not shown), the “hERG current change (%, negative = inhibition) at 10uM” value came to -0.432%.

Take `O=C(OCc1ccccc1)N1CCOCCN(C(=O)OCc2ccccc2)CCOCC1`: the “hERG current change (%, negative = inhibition) at 10uM” value is on record as -64%.

For the compound `Cl.N=c1c2c(n(Cc3ccc(Cl)cc3)c3c1CCC3)CCC2`, the “hERG current change (%, negative = inhibition) at 10uM” value is -2.06%.

As to `COc1ccc(NC(=S)NN(C)C(=S)Nc2ccc(OC)cc2)cc1`, the “hERG current change (%, negative = inhibition) at 10uM” value is given as 26.1%.

Take `CCOC(=O)Cc1csc(NC(=O)c2cc(OC)cc(OC)c2)n1`: the “hERG current change (%, negative = inhibition) at 10uM” value is listed as -10.6%.

As for `CCOc1cc(NC(=O)c2ccccn2)c(OCC)cc1NC(=O)c1ccc(C)cc1`, the “hERG current change (%, negative = inhibition) at 10uM” value was determined as -13.7%.

As to `COc1ccc(Nc2nc(C)c3ccccc3n2)cc1`, the “hERG current change (%, negative = inhibition) at 10uM” value is given as -17.4%.

With `COc1ccc(NC(=O)CNc2cc(C)ccc2C)cc1S(=O)(=O)N1CCOCC1`, the “hERG current change (%, negative = inhibition) at 10uM” value is on record as -8.85%.

As to `CC(SCc1ccccc1)C(=O)NC1CCCC1` (stereo not shown), the “hERG current change (%, negative = inhibition) at 10uM” value is given as 3.27%.

For `N#Cc1nc(-c2ccccc2)oc1N1CCN(C(=O)c2ccco2)CC1`, the “hERG current change (%, negative = inhibition) at 10uM” value is recorded as -75.7%.

With `C=Cc1ccc2c(c1)N(C)C(=C)S2.I`, the “hERG current change (%, negative = inhibition) at 10uM” value is on record as 19.7%.

As for `CN1CCN(c2nnc(-c3cccs3)c3ccccc23)CC1`, the “hERG current change (%, negative = inhibition) at 10uM” value is -53.9%.
